Test results reported in PubChem BioAssay (EPA / NIEHS).
Several values for one entry are separate records, joined by “and”; a condition that tells them apart may be missing. Equal values may be shown once. The source holds several records for some structures; these can differ, active in one and inactive in another. Activity calls are given as the source filed them. Rule for the calls: active = hit-call score of the fitted dose curve at least 0.9, where 1 is the maximum; inactive = score below 0.9.

Assay: BSK_LPS_PGE2: BioMAP Diversity Plus: LPS Assay for Prostaglandin E2 (PGE2) Biomarker Activity (AID 2283082)
Conditions: primary human HUVEC with PBMC; actives raise or lower the signal
Method: BSK_LPS is a cell-based, multiplexed-readout assay that uses umbilical vein endothelium and peripheral blood mononuclear cells, a human vascular primary cell co-culture, with measurements taken at 24 hours after chemical dosing in a 96-well plate.BSK_LPS_PGE2 is an assay component measured in the BSK_LPS assay. It measures PGE2 antibody related to regulation of gene expression using ELISA technology.Data from the assay component BSK_LPS_PGE2 was analyzed into 1 assay endpoint. This assay endpoint, BSK_LPS_PGE2, was analyzed with bidirectional fitting relative to DMSO as the negative control and baseline of activity. Using a type of binding reporter, gain or loss-of-signal activity can be used to understand changes in the signaling as they relate to the gene PTGER2. Furthermore, this assay endpoint can be referred to as a primary readout, because this assay has produced multiple assay endpoints where this one serves a signaling function. To generalize the intended target to other relatable targets, this assay endpoint is annotated to the gpcr intended target family, where the subfamily is rhodopsin-like receptor.
The levels of cell surface (or secreted, indicated by the prefix "s") biomarker endpoints were measured by ELISA. Overt cytotoxicity to cells in confluent adherent cultures (all systems other than the BT system) was assessed by measuring total protein levels using sulforhodamine B (SRB) staining in parallel cultures at the time of biomarker measurements, indicated as SRB endpoints. For proliferation assays for adherent cell types, individual cell types are cultured at sub-confluence and relative cell numbers quantified by SRB staining at time points optimized for each system (48 h: 3C and CASM3C systems; 72 h: BT and HDF3CGF systems; 96 h: SAg system). SRB was performed by staining cells with 0.1% SRB after fixation with 10% TCA and reading wells at 560 nm.Viability and proliferation of PBMC (T cells) was quantified by Alamar Blue reduction for the SAg and BT systems. For PBMC viability (referred to as PBMC Cytotoxicity within the assay endpoint names), cells were plated (75,000/well in a 96-well plate) and then chemical samples added for 1 h before addition of activators, SEB and TSST-1 (20 ng/mL final concentration each). Cells were incubated for 90 h. Then, Alamar Blue (20 uL/well) (Invitrogen, Cat DAL1100) was added for 6 h, and the plates were read with a fluorescence microplate reader at 546/580 nm (excitation/emission). For PBMC proliferation, cells were plated and activated as above but incubated for only 16 h prior to addition of Alamar Blue. Plates were read after 6 h.

SMILES	outcome	AC50
Cc1ccc(S(=O)(=O)OCC(F)(F)C(F)(F)C(F)(F)C(F)(F)C(F)(F)C(F)F)cc1	inactive	
O=C(O)C(F)(F)C(F)(F)C(F)(F)F	inactive	
Nc1ccc([N+](=O)[O-])cc1O	inactive	
CCCCCCC(C)OC(=O)CCCCC(=O)OC(C)CCCCCC (stereo not given)	inactive	
CC(CCl)OP(=O)(OC(C)CCl)OC(C)CCl (stereo not given)	inactive	
O=C(O)C(F)(F)C(F)(F)C(F)(F)C(F)(F)C(F)(F)C(F)(F)C(F)(F)C(F)(F)C(F)(F)C(F)F		42.6 µM (active) and 48.8 µM (active)
FC(F)(F)C(F)(F)C(F)(F)C(F)(F)C(F)(F)C(F)(F)C(F)(F)Br	inactive	
FC(F)(F)C(F)(F)C(F)(F)N(C(F)(F)C(F)(F)C(F)(F)F)C(F)(F)C(F)(F)C(F)(F)F	inactive	
FC(F)(F)C(F)(F)C(F)(F)CI	inactive	
CC(C)(C)C(=O)CC(=O)C(F)(F)C(F)(F)C(F)(F)F	inactive	30 µM (active)
O=C(CC(=O)C(F)(F)C(F)(F)F)C(F)(F)F	inactive	
FC(F)(F)C(F)(F)C(F)(F)C(F)(F)C(F)(F)C(F)(F)C(F)(F)I	inactive	
O=C(O)C(F)(OC(F)(F)C(F)(OC(F)(F)C(F)(F)C(F)(F)F)C(F)(F)F)C(F)(F)F (stereo not given)	inactive	
FC(F)(Br)C(F)(F)C(F)(F)C(F)(F)C(F)(F)C(F)(F)Br	inactive	
O=S(=O)(O)C(F)(F)C(F)(F)C(F)(F)C(F)(F)C(F)(F)C(F)(F)C(F)(F)F	inactive	
OCC(F)(F)C(F)(F)C(F)(F)C(F)F	inactive	
CCN(CC)c1ccc2c(C)cc(=O)oc2c1		6.52 µM (active)
C#C[C@]1(O)CC[C@H]2[C@@H]3CCc4cc(OC)ccc4[C@H]3CC[C@@]21C	inactive	
N=C(N)C(F)(F)C(F)(F)C(F)(F)C(F)(F)C(F)(F)C(F)(F)C(F)(F)F	inactive	
CCCCOCCOCCOC(=O)CCCCC(=O)OCCOCCOCCCC	inactive	

SMILES	outcome	AC50
OCC(F)(F)C(F)(F)C(F)(F)C(F)(F)C(F)(F)C(F)F	inactive	
Oc1ccc(Nc2ccccc2)cc1		0.668 µM (active)
CCc1c(Br)c(Br)c(Br)c(Br)c1Br	inactive	
OCCCC(F)(F)C(F)(F)C(F)(F)F	inactive	
O=C(Cl)C(F)(F)C(F)(F)C(F)(F)C(F)(F)C(F)(F)C(F)(F)C(F)(F)C(F)(F)F	inactive	
CCCCCCCCC(F)(F)C(F)(F)C(F)(F)C(F)(F)C(F)(F)C(F)(F)F	inactive	
FC(F)(F)C(F)(F)C(F)(F)C(F)(F)CCI	inactive	
FC(F)(F)C(F)(F)C(F)(F)C(F)(F)C(F)(F)C(F)(F)C(F)(F)C(F)(F)F	inactive	
CCCCCCCCCCCCCCCC[N+](C)(C)Cc1ccccc1	inactive	
CCO[Si](CCC(F)(F)C(F)(F)C(F)(F)C(F)(F)C(F)(F)C(F)(F)F)(OCC)OCC	inactive	
FC(F)(F)C(F)(F)C(F)(F)C(F)(F)C(F)(F)C(F)(F)CC1CO1 (stereo not given)	inactive	
CC(=O)Nc1ccc(N=Nc2cc(C)ccc2O)cc1	inactive	
CCc1ccc(C(c2ccc(CC)cc2)C(Cl)Cl)cc1		0.158 µM (active)
O=P(O)(O)OCCC(F)(F)C(F)(F)C(F)(F)C(F)(F)C(F)(F)C(F)(F)F	inactive	
C=C(C)C(=O)OCC(F)(F)C(F)(F)C(F)(F)C(F)(F)C(F)(F)C(F)(F)C(F)(F)F	inactive	
O=C(O)C(F)(F)C(F)(F)C(F)(F)C(F)(F)C(F)(F)C(F)(F)C(F)(F)C(F)(F)Cl		21.9 µM (active) and 22 µM (active)
FC(F)(F)C(F)(F)C(F)(F)C(F)(F)C(F)(F)C(F)(F)CCS	inactive	
FC(F)(F)C(F)(F)C(F)(F)C(F)(F)C(F)(F)C(F)(F)C(F)(F)C(F)(F)CCS	inactive	
O[Si](c1ccccc1)(c1ccccc1)c1ccccc1		11.6 µM (active)
